The sample as a whole holds a higher share of hits than the screen did.
Pf apPOL inh: Pf-apPOL DNA polymerase inhibition | Recombinant Pf-apPOL, molecular beacon fluorescence, 1.5 h | inhibition, % at 10 µM | 0.25% of 210,000 active
mHTT-CaM PPI inh: mHTT-calmodulin interaction abrogation | 3.6% of 190,000 active | AlphaScreen His-mHTT/GST-CaM binding, luminescence | AID 1671202 | inhibition, % at 15 µM;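 note: 0% = both proteins with DMSO and 100% = one protein alone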
* marks the source's active call; other numbers are inactive results; nt = no result shown; ! = repeats disagree. Cut-off read from the data, not from the text of the source: active = inhibition above about 50%; inactive = the rest.

SMILES	Pf apPOL inh	mHTT-CaM PPI inh
Cc1ccc2n1CCn1cc(-c3ccc(Br)cc3)cc1-2	-6.7	99.0*
C=CCNC(=O)c1oc2ccc(S(=O)(=O)N3CCCCCC3)cc2c1C	-10.0	-6.0
O=C(NC(Nc1ccc([N+](=O)[O-])cc1)C(Cl)(Cl)Cl)c1ccc([N+](=O)[O-])cc1 (stereo not given)	-1.2	79.0*
COc1ccc(CC(=O)Nc2sc(-c3ccccc3)cc2C(N)=O)cc1OC	-42.4	83.4*
Cc1cc(Nc2ccc(O)cc2)c2cc(Cl)ccc2n1	-7.3	17.3
CC(=O)N1CCN(c2ccccc2Cl)C(=O)C1C (stereo not given)	2.4	-6.3
CCCCC(=O)NC(c1ccc(OC)cc1)c1cc(Cl)c2cccnc2c1O (stereo not given)	9.6	26.0
O=C(Nc1cnc(N2CCCCC2)nc1)c1ccc(Br)o1	-1.6	-5.6
CC1CCCC(C)N1CC(O)COCc1ccc2c(c1)OCO2 (stereo not given)	-8.1	3.0
Cn1nc(C(=O)NCc2ccc(Cl)cc2)c2c1CCN(C(=O)c1ccc(F)cc1)C2	3.9	-10.0
Cc1ccc(Cn2cc(CCC(=O)NCc3ccccn3)c3ccccc32)cc1	-17.5	78.0*
O=C(Nc1nc2c(s1)CN(CC(=O)N1CCCc3ccccc31)CC2)c1cnccn1	13.5	63.2*
Cc1ccsc1C(O)CNS(=O)(=O)c1cccs1 (stereo not given)	0.0	-11.0
O=C(c1ccccn1)N1CCCC(c2n[nH]c(C3CC3)n2)C1 (stereo not given)	2.1	4.8
COc1ccc(N=Cc2cc3c(cc2[N+](=O)[O-])OCO3)cc1OC	-2.5	47.0
CC1(C)CC(=O)C2=C(C1)Nc1ccccc1N(C(=O)C(F)(F)F)C2c1cccc(O)c1 (stereo not given)	-8.2	4.0
CC(C)(CO)NC(=O)Cc1ccc(NC(=O)C2(c3ccc(F)cc3)CC2)cc1	-5.9	-6.4
O=C(CSc1nnc(-c2ccco2)c(-c2ccco2)n1)Nc1cnc2ccccc2c1	-0.9	93.0*
CC(=O)Nc1cccc(N2CC(C(=O)Nc3nc4ccc(Cl)cc4s3)CC2=O)c1 (stereo not given)	-1.2	52.5*
Cc1onc(-c2cccc(Cl)c2)c1C(=O)N(C)CC#N	0.0	1.1
COc1ccc(C(CC(=O)N2CCCC(C)C2)c2c(O)cc(OC)cc2OC)cc1 (stereo not given)	-7.0	15.3
CCOc1ccc(C(=O)Nc2ccc(Nc3ccc(-n4cccn4)nn3)cc2)cc1OCC	-7.4	88.0*
Cc1cc(Br)c(S(=O)(=O)N2CCN(c3ccccc3)CC2)cc1C	-8.3	-2.5
COc1ccc(OCC(O)CN2CCN(c3ccc(OC)cc3)CC2)cc1 (stereo not given)	0.4	2.2
O=C(N=c1sccn1Cc1ccc(C(=O)N2CCCC2)cc1)c1ccccc1F	58.5*	7.4
SMILES	Pf apPOL inh	mHTT-CaM PPI inh
Cc1ccccc1Nc1nccc(C2CCCN(C(=O)c3ccco3)C2)n1 (stereo not given)	-4.0	21.4
CN(C)c1ccc(C2C(C#N)=C(N)N(c3ccc(Cl)cc3)C3=C2C(=O)CCC3)cc1 (stereo not given)	-3.8	99.0*
CC1(C)CC(=O)C2=C(C1)N(c1ccc(Br)cc1)C(N)=C(C#N)C2c1cccs1 (stereo not given)	-2.7	42.0
Cc1ccc(OCC(=O)Nc2ccc(C(C)C)cc2)cc1	-1.2	-15.0
CC(=O)Nc1nc(-c2ccc(C)cc2)c(-c2ccccc2)s1	-0.3	33.9
CC(C)CNC(=O)C1CCCN(c2cn[nH]c(=O)c2)C1 (stereo not given)	0.9	-4.2
COc1ccc(-c2nccc(C3CCCN(C(=O)Cc4ccc(F)cc4)C3)n2)cc1 (stereo not given)	0.9	22.0
COc1ccccc1CNC(=O)c1cccc(I)c1	-4.5	-15.5
O=C1OC(c2cccc(Cl)c2Cl)=N/C1=C\c1ccccc1[N+](=O)[O-]	9.2	1.0
Cc1ccc2c(CN3CCC(C)CC3)cc(=O)oc2c1	-8.2	-16.6
CCc1nc(N2CCCC2=O)sc1C(=O)N1CCN(c2cc(C)ccc2C)CC1	-0.5	95.4*
COC(=O)c1cnc2nc(C)ccc2c1Nc1ccc(Br)cc1	-3.0	58.0*
Clc1cccc(C2Nc3cccc4cccc(c34)N2)c1	nt	82.5*
CCC(C)NC(=O)c1ccc(C)nc1C1CCN(C(=O)c2ccccc2Cl)CC1 (stereo not given)	0.6	17.8
CCC(=O)Nc1ccc(Br)c2cccnc12	1.0	-5.3
COc1ccc(CNC(=O)C2CCN(c3nccn4nc(-c5cccs5)cc34)CC2)cc1	-2.9	31.4
CS(=O)(=O)N1CCN(c2ccc([N+](=O)[O-])c(Sc3nnnn3-c3ccccc3)c2)CC1	-3.9	-3.7
O=C(CN1c2ccccc2Sc2ccccc21)NN=Cc1ccco1	61.8*	nt
O=C(NCCCc1ccccc1)c1cn(-c2cccc(Cl)c2)nn1	1.0	-6.3
COc1cccc(OC2OC(COC(C)=O)C(OC(C)=O)C(OC(C)=O)C2NC(C)=O)c1 (stereo not given)	-4.0	0.5
Cn1c(N2CCCC(C(=O)N3CCOCC3)C2)cc(=O)n(C)c1=O (stereo not given)	-1.3	-11.7
COc1ccc(NC(=O)c2cc3cn(C4CC4)cc3s2)c(C)c1	9.5	51.7*
CCN(CC)c1ccc(/C=C2/C(=O)N(c3ccc(C)cc3)N=C2C)cc1	-0.6	29.0
CCOC(=O)N1CCc2c(sc(N)c2C(=O)Nc2cc(OC)ccc2OC)C1	-8.5	53.6*
Cc1ccc(NC(=O)N2CCC3(CC2)Nc2cc(F)ccc2-n2cccc23)c(C)c1	-0.5	39.7
SMILES	Pf apPOL inh	mHTT-CaM PPI inh
COc1cccc(Oc2coc3cc(OC(=O)c4ccccc4)ccc3c2=O)c1	-13.4	-1.1
CCCOc1ccccc1/C=C1\C(=O)Nc2ccc(Br)cc21	4.8	97.0*
COc1ccc(-c2nn(-c3ccccc3)cc2C(=O)N2CCOCC2)cc1OC	7.5	0.0
O=S(=O)(O)c1cc(I)c(O)c2ncccc12	-194.2	100.3*
COc1ccc(Br)c(Oc2ccc(C)nn2)c1	-4.9	14.5
CC1=NOC(=O)/C1=C/c1ccccc1OCc1ccc(Br)cc1	1.2	54.0*
O=C(Nc1cc(O)cc([N+](=O)[O-])c1)c1cc2nc(-c3ccccc3)cc(C(F)(F)F)n2n1	2.8	6.0
COc1cc(C2(c3ccc(O)c(OC)c3)C(=O)Nc3c(C)cc(Br)cc32)ccc1O	3.4	59.6*
COc1ccc(-c2nc3ccc(C)cn3c2NC(C)=O)cc1OC	8.4	8.2
O=C(c1ccc(F)c(F)c1)N1CCC(n2c(-c3ccco3)nc3cccnc32)C1 (stereo not given)	-5.9	70.7*
Cc1cccc(NC(=O)Cn2nc(N3CCSCC3)c3ccccc3c2=O)c1	-2.4	-2.1
CS(=O)(=O)Nc1cccc(NC(=O)Cc2csc(NC(=O)c3cnccn3)n2)c1	20.0	97.4*
CCOc1ccccc1NC(=O)CN(c1cc(C(F)(F)F)ccc1Cl)S(C)(=O)=O	3.6	6.0
CN1C(=O)NC(c2ccc(F)cc2)C2=C1CN(C1CC1)C2=O (stereo not given)	-1.1	-3.0
C=CCNC(=O)C1CC(c2ccccc2)CN(C(=O)c2ccc(F)cc2)C1 (stereo not given)	-0.2	27.3
COCC(=O)Nc1ccc(Nc2ccccc2)cc1	-12.6	46.7
NC1CCCc2c1[nH]c1ccc([N+](=O)[O-])cc21 (stereo not given)	2.8	12.4
Cc1ccccc1C1C(C#N)=C(N)OC2=C1C(=O)CC(C)(C)C2 (stereo not given)	1.2	-2.1
CN(C)C=CC=C1CCCC1=O	89.3*	nt
COc1ncc(C(=O)NCc2ccccc2F)cn1	-2.6	-6.5

From PubChem
